# Screening results from PubChem BioAssay.
# HIV RNase H inh-1 – HIV-1 RT RNase H inhibitors, primary screen, biochemical, fluorescence; 65,000 tested, 1.9% active; RT-RNase H RNA/DNA duplex cleavage; Gag-Pol polyprotein (Human immunodeficiency virus type 1 group M subtype B (isolate …; inhibition, % at 10 µM; in the data active means inhibition above about 50%
# HIV RNase H inh-2 – HIV-1 RT RNase H inhibitors, retest, confirmation, biochemical; 1,000 tested, 39% active; Recombinant RT RNase H, fluorescent RNA/DNA duplex cleavage; shares compounds with HIV RNase H inh-1; inhibition, % at 10 µM; AID 651, 2007; in the data active means inhibition above about 48%
# Numbers without * were called inactive; ? = inconclusive. Shown is part of a subset that was picked to be rich in hits.
SMILES,HIV RNase H inh-1,others
COC(=O)c1c(NC(=O)Cc2cccs2)sc(C)c1C,-43,
CCn1c(COc2ccccc2)nnc1SCC(=O)NC1CCCCC1,63*,HIV RNase H inh-2=26
COc1ccc(CCNC(=O)c2c(O)c3c([nH]c2=O)CCCC3)cc1OC,-4,
CCOC(=O)CC(=O)CSc1nnc2c(n1)[nH]c1ccccc12,-11,
O=C(COC(=O)c1cccc(NC(=O)c2ccco2)c1)c1ccc(Br)cc1,-18,
Cc1cc(C(=O)Nc2ccccc2C#N)n(-c2ccccc2)n1,-11,
O=C(OC(C(=O)NCC1CCCO1)c1ccccc1F)c1ccco1 (centres undefined),6,
CCOC(=O)C1CCN(S(=O)(=O)c2cccc(-c3csc(C)n3)c2)CC1,23,
CCOC(=O)c1nn(-c2ccccc2)c(C#N)c1NC(=O)c1nn(CC)cc1Br,-3,
CCOC(=O)c1cc2sc(C)cc2n1CC(=O)Nc1ccc2c(c1)OCCO2,58*,HIV RNase H inh-2=?
O=C(CSc1nc2sc3c(c2c(=O)n1-c1ccccc1)CCCC3)NCc1ccco1,62*,HIV RNase H inh-2=53*
O=C(CSc1ncn[nH]1)c1ccco1,39,
CN(C)c1ccc2c(c1)N=C(c1ccco1)OP2(=S)N1CCOCC1 (centres undefined),89*,HIV RNase H inh-2=68*
CCOc1cc(C2CC(=O)Nc3cc(C)c(C)cc32)ccc1O (centres undefined),-7,
O=c1c2cc(N3CCOCC3)ccc2[nH]c(=S)n1Cc1ccco1,55*,
CCOC(=O)CCc1c(C)c(C#N)c2nc3ccccc3n2c1-n1ccnc1,0,
COc1ccc(C2SCC(=O)Nc3c2c(=O)[nH]n3C2CCCCCC2)cc1 (centres undefined),-1,
CCOC(=O)c1c(NC(=O)c2nn(CC)cc2Br)sc2c1CCCCC2,88*,HIV RNase H inh-2=2
O=C(c1ccco1)N1CCN(C(=O)c2cc(-c3ccccn3)nc3ccccc23)CC1,0,
COc1cccc(C2/C(=C(/O)c3cnn(-c4ccccc4)c3C)C(=O)C(=O)N2CCN(C)C)c1 (centres undefined),7,
CC(=O)CC(C)(C)n1nnc(-c2ccccc2)n1,-3,
CCc1ccccc1NC1=NCC(=O)N1C1CCCCC1,83*,HIV RNase H inh-2=20
Cc1cc(C)cc(N2CC34C=CC(O3)C(C(=O)OCC(=O)NCc3ccco3)C4C2=O)c1 (centres undefined),0,
c1ccc(-c2nn3c(C4CCCCC4)nnc3s2)cc1,-6,
Cc1cccc(OCc2nnc(SCC(=O)N3CCCC3)n2C)c1,-16,
SMILES,HIV RNase H inh-1,others
Clc1ccc2c(c1)CNc1c(ncnc1N1CCOCC1)O2,-5,
CC(C)CC(C(=O)NCc1ccccn1)N1C(=O)c2ccccc2C1=O (centres undefined),-5,
COc1ccc(CCNC(=O)CSc2nncn2N)cc1OC,-6,
N=c1cc(C2(O)CCCCC2)n2c(nc3ccccc32)s1,-13,
CCOC(=O)c1sc(NC(=O)CSc2nc(-c3ccco3)cc(C(F)(F)F)n2)c(C#N)c1C,76*,HIV RNase H inh-2=?
Cc1cc(NC(=O)COC(=O)C(Nc2ccc(C(F)(F)F)cc2Cl)C(C)C)no1 (centres undefined),8,
Nc1ccc(-c2nc3ccc(-c4nc5ccccc5o4)cc3[nH]2)cc1,73*,HIV RNase H inh-2=40
Oc1ccc2ccccc2c1/C=N/n1cnnc1,-9,
COc1cccc(-n2c(SCC(=O)Nc3cc(C)on3)nc3c([nH]c4ccccc43)c2=O)c1,-4,
Cc1cc(C)nc(NS(=O)(=O)c2ccc(NC(=O)c3ccc4c(c3)OCO4)cc2)n1,-2,
COc1ccc(S(=O)(=O)Nc2cc(C(C)C)c(O)cc2C)cc1,-6,
CC(=N/O)/C(=N\O)c1ccc(C)o1,-17,
Cc1cc(C)n2c3c(c(C#N)c2n1)CC(C)(C)OC3,-3,
COc1ccc(C(=O)COC(=O)CN2CC(=O)Oc3ccccc32)cc1Br,15,
Cc1cc(NS(=O)(=O)c2ccccc2)c(C)c(Cl)c1O,80*,HIV RNase H inh-2=-6
O=c1c2[nH]c3ccccc3c2ncn1CCN1CCCCC1,78*,HIV RNase H inh-2=37
Nc1nc2ccc(N3CCOCC3)cc2s1,11,
COc1ccc(OC)c(S(=O)(=O)Nc2cc(Cl)cc(Cl)c2)c1,-43,
Cc1ccc(-c2nnc3sc(-c4ccncc4)nn23)cc1,-42,
CCOc1ccccc1-c1nn2c(Cc3ccccc3)nnc2s1,-39,
COc1ccccc1NC(=O)c1ccccc1SC,-44,
Cc1cccc(NC(=O)CSc2nnc(-c3ccncc3)n2C)c1,-4,
CC(=O)N1CCN(c2ccc(NC(=O)c3ccccc3Br)cc2Cl)CC1,-5,
O=S(=O)(Nc1ccc2c(c1)nc1n2CCOC1)c1ccc(Cl)cc1,-9,
COc1ccc(CCn2c(=N)c(C#N)cc3c(=O)n4ccccc4nc32)cc1,55*,HIV RNase H inh-2=53
SMILES,HIV RNase H inh-1,others
CC(=O)c1ccc(OCC(O)CN2CCN(CCO)CC2)cc1 (centres undefined),-4,
O=C1CC(NC23CC4CC(CC(C4)C2)C3)C(=O)N1c1ccc2c(c1)OCO2 (centres undefined),5,
CC1(C)CC(=O)C2=C(C1)OC(N)=C(C#N)C2CCc1ccccc1 (centres undefined),-3,
O=C(O)C1C2C=CC(O2)C1C(=O)Nc1ccc(S(=O)(=O)N2CCc3ccccc32)cc1 (centres undefined),-14,
Cc1nc(SCC(=O)CC(=O)OC(C)C)c(C#N)c(C)c1C,-35,
CCOC(=O)c1sc(NC(=O)CSc2n[nH]c(-c3ccccc3)n2)c(C#N)c1C,83*,HIV RNase H inh-2=62*
CC(C)C(=O)Nc1cccc(NC(=O)CCN2C(=O)c3ccccc3S2(=O)=O)c1,-13,
COc1ccccc1OCCC(=O)OCC(=O)Nc1ncc(Cl)cc1Cl,4,
CCC(C)(C)NC(=O)C(OC(=O)c1cc2sccc2n1C)c1ccc(OC)cc1 (centres undefined),1,
CC(=O)N1CCC(C(=O)Nc2ccccc2)(N(Cc2ccccc2)C(=O)c2cccnc2)CC1,3,
CC(=O)c1cccc(NC(=O)C2CCN(S(=O)(=O)c3c(C)n[nH]c3C)CC2)c1,-8,
CCSc1ccccc1C(=O)Nc1nncs1,56*,HIV RNase H inh-2=18
Cc1nn(-c2ccccc2)c2nc(-c3ccco3)cc(C(=O)O)c12,23,
CCCn1c(=O)[nH]c(=O)c2c1nc(-c1ccc3c(c1)OCCO3)n2CCN1CCOCC1,-16,
COc1cc(-c2nn3c(C4CCCCC4)nnc3s2)cc(OC)c1OC,75*,HIV RNase H inh-2=29
CCOC(=O)c1[nH]c(COC(=O)C2CC(=O)N(Cc3ccccc3)C2)c(C(=O)OCC)c1C (centres undefined),-10,
c1ccc(-c2nn3c(-c4ccco4)nnc3s2)nc1,-3,
CC(c1nnc(SCC(=O)NC(=O)NCc2ccco2)n1-c1ccc(Cl)cc1)N(C)C (centres undefined),2,
CC(C)(C)n1nnnc1C(c1cccs1)N1CCCc2ccccc21 (centres undefined),4,
CCOC(=O)c1c(NC(=O)CSc2nnc(CNc3ccc(F)cc3)o2)sc(C(C)=O)c1C,21,
COc1ccc(Cn2nnnc2C(c2cccnc2)N2CCN(c3ccc(O)cc3)CC2)cc1 (centres undefined),80*,HIV RNase H inh-2=85*
N#Cc1c(NC(=O)CSc2nnnn2C2CCCCC2)sc2c1CCCC2,0,
CCCCN(C)S(=O)(=O)c1cc(Br)cc2c1N(C(=O)C1CC1)CC2,-27,
